TRb-SRC2 inh: TRbeta-SRC2 interaction inhibition; P10828; TRbeta-SRC2 peptide binding, fluorescence polarization; receptor liganded with 1 µM T3; Potency, µM (top dose mostly 106 µM), without a hit: at the top dose activity change, negative = inhibition, hits mostly inhibitors; 0.065% of 280,000 active;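 note: potency is the fitted concentration of half-maximal effect; plate controls were bound peptide for no effect and peptide without receptor for full effect; nearly all actives have a fitted effect of over 50% in size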
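Human TRb ligand-binding domain (0.6 uM) is mixed with 20 nM Texas Red SRC2 peptide and 1 uM T3; after compound addition and 5 hr at ambient temperature, polarization is measured and normalized to unbound and bound controls.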
TSHR antag: blocks TSH signaling through the human TSH receptor. P16473. TSHR-expressing cells, TSH-stimulated cAMP HTRF, 2 h; hits give low values. activity change, negative = inhibition, % at 11.5 µM. 0.2% of 330,000 active;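 active = activity change below a set negative limit, meaning inhibition stronger than a set level, cut at about -70% in these data; inconclusive = activity change between two set negative limits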; note: % is set by controls: 0 for no effect and ±100 for the full control effect
Target sequence (P16473 whole entry, looked up): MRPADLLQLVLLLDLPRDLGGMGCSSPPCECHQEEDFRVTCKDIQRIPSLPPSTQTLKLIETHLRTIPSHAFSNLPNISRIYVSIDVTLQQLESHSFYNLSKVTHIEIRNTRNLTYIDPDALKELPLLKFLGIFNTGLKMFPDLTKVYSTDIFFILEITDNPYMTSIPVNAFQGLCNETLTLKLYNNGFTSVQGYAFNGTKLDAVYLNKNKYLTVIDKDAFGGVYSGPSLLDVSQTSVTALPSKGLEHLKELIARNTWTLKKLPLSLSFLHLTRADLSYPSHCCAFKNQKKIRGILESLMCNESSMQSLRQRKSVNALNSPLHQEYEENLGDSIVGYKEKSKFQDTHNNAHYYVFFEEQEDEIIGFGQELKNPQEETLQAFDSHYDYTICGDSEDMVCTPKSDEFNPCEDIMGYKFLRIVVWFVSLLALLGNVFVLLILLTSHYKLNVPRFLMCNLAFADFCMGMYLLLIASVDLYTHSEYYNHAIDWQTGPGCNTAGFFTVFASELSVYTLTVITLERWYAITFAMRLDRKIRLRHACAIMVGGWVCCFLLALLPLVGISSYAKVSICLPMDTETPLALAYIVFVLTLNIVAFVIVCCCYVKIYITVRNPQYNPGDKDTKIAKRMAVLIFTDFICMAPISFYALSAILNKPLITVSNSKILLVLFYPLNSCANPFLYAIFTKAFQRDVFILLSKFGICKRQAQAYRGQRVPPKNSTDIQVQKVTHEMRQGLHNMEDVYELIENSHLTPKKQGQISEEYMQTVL
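Inhibition of cAMP made by TSHR-expressing cells under TSH stimulation (4nM final, EC80; 2 h, 37 deg C) is quantified with a one-step lysis HTRF kit, anti-cAMP cryptate versus cAMP-d2.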
Eya2 phos inh: Eya2 (human) phosphatase inhibition. recombinant Eya2, OMFP fluorescence dephosphorylation (OMFP is methylfluorescein phosphate). Potency, µM (doses to about 76.9 µM), without a hit: at the top dose activity, negative = inhibition, actives largely listed as inhibitors. 0.006% of 330,000 active; note: potency is the fitted concentration of half-maximal effect; % is set by controls: 0 for no effect and ±100 for the full control effect
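Eya2 protein (added as 0.2 uM solution) was preincubated with compound for 10 min at ambient temperature in 50 mM HEPES pH 7.5, 50 mM NaCl, 5 uM MgCl2, 0.05% BSA, 1 mM DTT. OMFP (added at 50 uM) then reacted 10 min; fluorescence read at 485/525 nm.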
USP2a block: inhibitors of human ubiquitin-specific protease USP2a; O75604; USP2 core, Ub-CHOP2 coupled fluorogenic reporter, 485/531; Potency, µM (top dose mostly 38.3 µM), inactives show top-dose activity change, negative = inhibition, usual class: inhibitors; 0.01% of 330,000 active; AID 463254;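 note: potency is the fitted concentration of half-maximal effect; plate controls were DMSO wells for no effect and full inhibition by NEM control for full effect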
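Cell-free coupled assay: 10nM USP2 core preincubated 30min RT with compound in Tris-HCl pH 8.0/CaCl2/CHAPS buffer, then 25nM Ub-CHOP2 and 25nM reporter substrate; fluorescence (Ex 485/Em 531) read after 60min RT, normalized to NEM inhibition, concentration-response curves fitted.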
CBFb-RUNX1 inh: inhibitors of human CBF-beta and RUNX1 interaction. AlphaScreen CBFb-His/RUNX1-biotin binding, biochemical. Q01196+Q13951. 230,000 tested, under 10 active. Potency, µM (highest dose often 59.8 µM), for the others: at the top dose activity, negative = inhibition, hits mostly inhibitors; note: % of control where 0% means no effect
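CBFb-His/RUNX1-biotin, 30 nM each, preincubated 20 min RT; compound 15 min RT; Ni + streptavidin beads 50 ng each, 90 min RT; AlphaScreen read.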
TexasRed fluor: counter-screen for TRb-SRC2 inhibitors: fluorescence interference; TRb/SRC2 Texas Red total fluorescence interference; Potency, µM (titrated, usually from 106 µM), without a hit: top-dose fluorescence change, negative = quenching; 0.29% of 280,000 active; active = well fitted curve in either direction with a large enough effect; inconclusive = small, poorly fitted or top-dose-only effect; note: potency is the fitted concentration of half-maximal effect; % is set by controls: 0 for no effect and ±100 for the full control effect
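Flags fluorescent or light-absorbing compounds by total fluorescence, S + 2P, at 555 nm excitation and 632 nm emission. Mixture: 20 nM Texas Red SRC2 peptide, 0.6 uM human TRb LBD, 1 uM T3, 5% DMSO; compound exposure 5 h at ambient temperature.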
Starred values were filed as active, the others as inactive; ? = inconclusive; / = not tested or not shown; [ ] = dose if it differs, or a comment. Most compounds without a hit are left out; they make up all but 0.38% or so of the library. Unless noted, calls come from the whole dose curve; as a rule, active = well fitted curve in the direction sought with a large enough effect; inconclusive = small, poorly fitted or top-dose-only effect, or another doubt; inactive = no such curve, though single readings can be large; an effect the other way counts as inactive or inconclusive.

SMILES	TRb-SRC2 inh	TSHR antag	Eya2 phos inh	USP2a block	CBFb-RUNX1 inh	TexasRed fluor
O=C(NC1CCCCCC1)c1ccc2c(c1)sc1nc(-c3ccc(F)cc3)cn12	-12%	/	/	/	/	1µM*[quencher]
CCCSc1nsc(NC(=O)Nc2ccc(F)cc2F)n1	/	-119*	5%	-2%	/	/
CCn1c(=O)c(=O)[nH]c2cc(C(=O)NC3CCCc4ccccc43)ccc21 (stereo not given)	11%	-8	-8%	0%	-4%	40µM*[fluorescent]
Cc1ccc(CNC(=O)Cc2coc3cc(C)cc(C)c23)cc1	?	/	/	/	/	4.5µM*[quencher]
Cc1cc(C)n2nc(SCC(=O)Nc3ccccc3)nc2n1	-2%	4	-7%	1%	1%	-2%
Cc1nn(-c2ccc(N3CCOCC3)nn2)c(C)c1CCC(=O)NCc1ccccc1F	3%	-105*	-9%	0%	/	-12%
COc1ccccc1C(=O)Nc1c(C(=O)c2ccccc2)oc2ccccc12	-12%	/	/	/	/	0.056µM*[quencher]
CCCCNS(=O)(=O)c1ccccc1	-3%[201 µM]	/	/	/	/	-3%[201 µM]
CO/S(=N\S(=O)(=O)c1ccc(Cl)cc1)c1ccc([N+](=O)[O-])cc1 (stereo not given)	/	4	13%	/	/	/
COCCCn1c(=O)c2sccc2n(Cc2cccc(F)c2)c1=O	/	50	-4%	0%	/	/
N#C/C(=C\Nc1ccc2cn[nH]c2c1)c1nc(-c2ccccc2)cs1	-11%	10	-12%	-2%	/	0%
CCOC(=O)c1sc(Nc2nc3cc4c(cc3s2)OCO4)cc1C	2%	-9	-34%	-11%	2%	0.32µM*[quencher]
CC(C)c1cccc(C(C)C)c1	1%[201 µM]	/	/	/	/	-2%[201 µM]
Cc1ccc(CNC(=O)CSc2nnc3c(n2)[nH]c2ccccc23)cc1	/	-82*	11%	4%	/	/
COc1ccc(C(=O)NCC(c2cccnc2)N2CCc3ccccc32)cc1OC (stereo not given)	-6%	/	/	/	/	2%
Cc1c(C(=O)Nc2ccc(-c3nc4cc(Cl)ccc4o3)cc2)oc2ccccc12	-10%	/	/	/	/	112µM*[quencher]
CCOc1ccc(C2c3c(oc4ccc(C)cc4c3=O)C(=O)N2CCCN(C)C)cc1 (stereo not given)	0%	/	/	/	/	3%
CCNCc1ccccc1OCc1ccccc1	-10%	14	3%	3%	7%	1%
CCC(=O)Nc1cc(-c2nc3ccccc3s2)c(Cl)cc1Cl	-11%	/	/	/	/	35µM*[quencher]
CCCCOc1cccc(C(=O)N2CCN(CCc3ccncc3)CC2)c1	-3%	/	/	/	/	7%
COc1ccc(C)cc1NC(=O)c1ccccc1NS(=O)(=O)c1ccc(Cl)s1	3%	-76*	4%	-7%	1%	-6%
c1coc(-c2nc(-c3ccco3)c(-c3ccco3)nc2-c2ccco2)c1	20%	6	16%	1%	/	13µM*[quencher]
CC1Cc2cc(S(=O)(=O)NCc3ccc(N(C)C)cc3)ccc2N1C(=O)C1CCC1 (stereo not given)	-11%	/	/	/	/	22µM*[quencher]
C[C@@H]1C(=O)N(S(=O)(=O)c2ccc([N+](=O)[O-])cc2)[C@H]1c1ccc(F)cc1	-1%	/	/	/	-9%	-2%
CCCN(CCC)CCCNC(=O)c1nn(C)c2c1CS(=O)(=O)c1ccccc1-2	-17%	/	/	/	/	50µM*[quencher]
SMILES	TRb-SRC2 inh	TSHR antag	Eya2 phos inh	USP2a block	CBFb-RUNX1 inh	TexasRed fluor
CCCCNC(=O)c1sc(=S)n2c1[nH]c(=O)c1ccccc12	9%	-74*	1%	-4%	2%	-5%
O=C(COc1ccccc1[N+](=O)[O-])N/N=C/c1ccc(OC(=O)c2ccco2)cc1	-11%	7	-6%	-1%	?	282µM*[quencher]
COc1ccc(-c2cn3cccnc3n2)cc1NC(=O)COc1ccccc1	-2%	/	/	/	/	-2%
COC(=O)c1c(Cl)nn(C)c1S(=O)(=O)NC(=O)Nc1nc(OC)cc(OC)n1	0%[201 µM]	/	/	/	/	-3%[201 µM]
CCn1c(=O)c(=O)[nH]c2cc(C(=O)NC3CC3)ccc21	-17%	4	0%	1%	0%	16%
O=C(O)c1ccc(/C=N/Nc2nc3ccccc3[nH]2)cc1	4%	-7	9%	0%	11%	-4%
Nc1cc2c3c(cccc3c1)C(=O)N(CCN1CCCC1)C2=O	-6%	-32	-3%	4%	-6%	-3%
Cc1ccc(NC(=O)Cn2ncc3c([nH]c4ccccc43)c2=O)cc1Cl	/	-70*	-13%	2%	/	/
CCCn1c(SCCC(=O)O)nc2ccccc21	5%	3	-3%	1%	3%	-1%
O=C(NCCc1ccccc1)c1ccc2c(c1)N(Cc1ccccc1)C(=O)c1ccccc1S2=O (stereo not given)	0%	/	/	/	/	-6%
O=S(=O)(c1ccc(Br)s1)N1CCN(c2cccc(C(F)(F)F)c2)CC1	0%	/	/	/	/	-3%
CN(C(=O)CN1C(=O)/C(=C/c2ccccc2Cl)SC1=S)C1CCS(=O)(=O)C1 (stereo not given)	/	-126*	-15%	1%	/	/
Cc1ccc(N=C2NC(=O)/C(=C/C=C/c3ccco3)S2)cc1	?	2	2%	?	/	40µM*[quencher]
COc1ccc(-n2c(C)cc(C(=O)COC(=O)c3ccc(O)cc3O)c2C)cc1	/	-74*	14%	-15%	/	/
CC(=O)Nc1cc2c(cc1C(=O)c1ccccc1)OCCO2	7%	1	-2%	-1%	12%	1%
Cc1cc(C)n(C(=O)/C(C#N)=N/Nc2cc(Cl)cc(Cl)c2)n1	1%	-82*	4%	3%	5%	-2%
N#CC(C#N)=C1C=C2C=C(N3CCCCCC3)CCC2CC1 (stereo not given)	-5%	-31	?	?	12%	10%
Cc1ccc(CNC(=O)CCN2C(=O)C(C)Oc3ccc(C)cc32)cc1 (stereo not given)	-17%[53 µM]	/	/	/	/	35µM*[quencher]
COc1ccc(NC(=O)Cn2ncc3c([nH]c4ccccc43)c2=O)cc1Cl	6%	/	/	/	/	7%
CCN(CCCNC(=O)CSc1cc(=O)n(CC)c2ccccc12)c1cccc(C)c1	0%	/	/	/	/	?
N#CC(C#N)=c1ccc2c(c1)NC1(CCCCC1)N=2	?	-13	-14%	-12%	-27%	45µM*[fluorescent]

Bioassay records from PubChem.
